RORgamma inh – blocks mouse ROR gamma transcriptional activity; P51450; Drosophila S2 Gal4-RORgamma UAS-luciferase reporter, 20 h; Potency, µM (doses to about 53.6 µM), usual class: inhibitors; hit rate 5.4% among 310,000; further: nearly all actives have a fitted effect of over 60% in size
Target sequence (P51450 whole entry, looked up, the tested form may be a part): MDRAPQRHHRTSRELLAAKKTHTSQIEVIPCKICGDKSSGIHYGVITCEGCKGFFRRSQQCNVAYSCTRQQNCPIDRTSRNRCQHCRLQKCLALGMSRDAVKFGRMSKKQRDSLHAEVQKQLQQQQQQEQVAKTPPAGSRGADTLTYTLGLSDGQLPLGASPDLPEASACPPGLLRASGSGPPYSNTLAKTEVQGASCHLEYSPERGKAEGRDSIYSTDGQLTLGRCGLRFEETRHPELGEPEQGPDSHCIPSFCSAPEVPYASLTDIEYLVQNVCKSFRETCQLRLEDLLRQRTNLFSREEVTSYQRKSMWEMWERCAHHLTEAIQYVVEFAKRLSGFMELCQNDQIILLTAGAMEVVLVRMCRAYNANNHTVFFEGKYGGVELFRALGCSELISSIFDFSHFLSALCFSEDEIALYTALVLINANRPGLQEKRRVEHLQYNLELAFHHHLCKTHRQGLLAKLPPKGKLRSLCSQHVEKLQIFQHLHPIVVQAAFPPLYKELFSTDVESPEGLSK
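Stably transfected Drosophila Schneider cells are the test system, with ROR gamma fused to Gal4 and luciferase under UAS control; luminescence is read after 20 hr of 700 uM copper sulfate induction at ambient temperature.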
S2 tox – cell viability loss in ATXN counter-screen; S2 cells (HEK-293 line with an ATXN2-luciferase reporter) viability, CellTiter-Fluor protease fluorescence, 24 h; Potency, µM (titrated, usually from 56.7 µM), hits mostly cytotoxic; hit rate 0.49% among 400,000; AID 651635; further: nearly all actives have a fitted effect of over 40% in size
TGFb SMAD3 inh – inhibitors of TGF-b signaling; HepG2 CAGA-GFP TGF-b/SMAD3 reporter, GFP fluorescence, 18 h; TGF-beta stimulated, 500 pg/mL final; Potency, µM (series often up to 46.1 µM), most hits filed as inhibitors; hit rate 1.2% among 410,000; AID 588855; further: nearly all actives have a fitted effect of over 65% in size
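Inhibition of TGF-beta-driven CAGA-GFP reporter expression in HEPG2 cells is measured by cellular GFP fluorescence after 18 h stimulation with 500 pg/mL recombinant TGF-beta in 1% FBS medium at 37 degrees C.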
ATXN2 expr inh – inhibitors of ATXN2 expression. hit rate 0.72% among 360,000. AID 1745845. Potency, µM (top dose mostly 57 µM), usual class: inhibitors. HEK-293 ATXN2-luciferase reporter, luminescence, 24 h; further: nearly all actives have a fitted effect of over 55% in size
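qHTS (up to 57 uM final) was run with 24 h compound exposure of reporter cells at 37 °C. Each well was multiplexed: SteadyGlo luminescence measured ATXN2-luciferase expression after a fluorogenic Gly-Phe-AFC viability readout (25 uM final).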
VP16 counter – inhibits Gal4-VP16 luciferase reporter, ROR gamma counter-screen | Drosophila S2 Gal4-VP16 UAS-luciferase, luminescence, 20 h | Potency, µM (titrated, usually from 53.6 µM), hits mostly inhibitors | hit rate 3.5% among 310,000 | AID 2546;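 further: Gal4-VP16 expression switched on by copper sulfate through the metallothionein promoter; nearly all actives have a fitted effect of over 50% in size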
HepG2 viability – counter-screen for TGF-b inhibitors: cytotoxicity in HepG2 cells; HepG2 CAGA-GFP viability, ATP luminescence, 18 h; Potency, µM (top dose mostly 46.1 µM), hits mostly cytotoxic; hit rate 0.76% among 410,000; AID 588856
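HepG2 CAGA-GFP cells (1000/well, DMEM with 1% FBS) received compound, then TGF-beta at 500 pg/mL final, and were incubated 18 hours at 37 degrees C. Viability was read by CellTiter-Glo luminescence. Media-only wells were set as complete cell-killing and DMSO as no toxicity.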
Each line names hits and unclear results; the compound was inactive in the other large screens. A selection: hits, their analogues and other compounds. The true share with any hit is near 6.1%. The call rests on the fitted dose curve; in most records, active means well fitted curve in the direction sought with a large enough effect; inconclusive means small, poorly fitted or top-dose-only effect, or another doubt; inactive means no such curve, though single readings can be large; an effect the other way counts as inactive or inconclusive.

CCOC(=O)[C@]12Cc3cc(C)ccc3[C@H]1N(CCC(=O)OC)C(=O)c1ccccc12	S2 tox 17.8µM (no result: RORgamma inh, TGFb SMAD3 inh, VP16 counter, HepG2 viability)
CN1CSC(=S)N(C)C1	RORgamma inh 10µM, TGFb SMAD3 inh inconclusive, VP16 counter 11.2µM
CCOC(=O)[C@]12Cc3ccc(C)cc3[C@H]1N(C1CCCCC1)C(=O)c1ccccc12	S2 tox 12.6µM, ATXN2 expr inh 11.2µM (no result: RORgamma inh, TGFb SMAD3 inh, VP16 counter, HepG2 viability)
COc1ccc(-c2oc3cc(OC)ccc3c(=O)c2O)cc1	RORgamma inh 5.01µM, VP16 counter 7.94µM (no result: S2 tox, TGFb SMAD3 inh, ATXN2 expr inh, HepG2 viability)
CCOC(=O)[C@]12Cc3cc(OC)ccc3[C@H]1N(CC(=O)OC)C(=O)c1ccccc12	S2 tox inconclusive (no result: RORgamma inh, TGFb SMAD3 inh, VP16 counter, HepG2 viability)
C[C@H]1CN([C@@H](C)CO)C(=O)c2cc(-c3cccnc3)cnc2O[C@H]1CN(C)Cc1ccc(Oc2ccccc2)cc1	S2 tox inconclusive (no result: RORgamma inh, VP16 counter)
CC[C@H](C)[C@H](NC(=O)[C@@H](N)Cc1ccc(O)cc1)C(=O)NCC(=O)N[C@@H](CO)C(=O)N[C@@H](CCCN=C(N)N)C(N)=O	none (no result: S2 tox, TGFb SMAD3 inh, ATXN2 expr inh, HepG2 viability)
Cc1ccccc1-[n+]1c(-c2ccccc2)cc(-c2ccccc2)cc1-c1ccccc1	S2 tox 12.6µM, TGFb SMAD3 inh inconclusive, ATXN2 expr inh inconclusive (no result: RORgamma inh, VP16 counter)
CCN(CC)C(=O)c1ccc(C2=CC3(CCNCC3)Oc3cccc(O)c32)cc1	none (no result: RORgamma inh, S2 tox, TGFb SMAD3 inh, VP16 counter, HepG2 viability)
Cn1c(O)c(C2=NN(C(=O)CCl)C(c3ccccc3)C2)c(=O)n(C)c1=O (centres undefined)	RORgamma inh inconclusive, VP16 counter 17.8µM (no result: ATXN2 expr inh)
O=C(Nc1ccc2nc(SCC(=O)N3CCOCC3)sc2c1)c1ccc(Cl)cc1	TGFb SMAD3 inh inconclusive (no result: RORgamma inh, S2 tox, ATXN2 expr inh, VP16 counter)
O=C(Nc1cccc(C(F)(F)F)c1)OC1CN2CCC1CC2 (centres undefined)	none (no result: ATXN2 expr inh)
CCOC(=O)[C@]12Cc3cc(C)ccc3[C@H]1N(C1CCCCC1)C(=O)c1ccccc12	S2 tox 3.55µM, ATXN2 expr inh 4.47µM (no result: RORgamma inh, TGFb SMAD3 inh, VP16 counter, HepG2 viability)
CCOC(=O)[C@]12Cc3cc(Cl)ccc3[C@H]1N(C1CCCCC1)C(=O)c1cc(OC)ccc12	S2 tox 2µM, ATXN2 expr inh 2.24µM (no result: RORgamma inh, TGFb SMAD3 inh, VP16 counter, HepG2 viability)
Cc1ccc(NC(=O)c2cc(S(=O)(=O)N3CCOCC3)c(Cl)cc2Cl)cc1	S2 tox inconclusive, TGFb SMAD3 inh inconclusive, ATXN2 expr inh inconclusive (no result: RORgamma inh, VP16 counter)
COc1cccc(Oc2c(C)oc3cc(OC(=O)N(C)C)ccc3c2=O)c1	none
CCOC(=O)[C@]12Cc3cc4c(cc3[C@H]1N(Cc1ccccc1)C(=O)c1ccccc12)OCO4	S2 tox inconclusive, TGFb SMAD3 inh inconclusive, ATXN2 expr inh inconclusive (no result: RORgamma inh, VP16 counter)
CCCCC[C@@H](O)C1C(=O)OC(C)[C@H](O)/C=C/C=C/C=C/C=C/C=C(\C)C(O)C(O)C(O)C[C@H](O)C[C@H](O)C[C@H](O)C[C@H](O)C[C@@H]1O (some centres undefined)	none (no result: RORgamma inh, TGFb SMAD3 inh, ATXN2 expr inh, VP16 counter, HepG2 viability)
OC(c1cccc(Cl)c1)(c1cccc(Cl)c1)C1CN2CCC1CC2 (centres undefined)	RORgamma inh 6.31µM, S2 tox inconclusive, TGFb SMAD3 inh inconclusive, VP16 counter 11.2µM
C[C@@H]1CC2=CC(=O)CC[C@@H]2[C@H]2CC[C@@]3(C)[C@@H](CC[C@]3(C)O)[C@@H]21	none (no result: RORgamma inh, TGFb SMAD3 inh, VP16 counter, HepG2 viability)
CCOP(=O)(OCC)C(=Cc1cc(C(C)(C)C)c(O)c(C(C)(C)C)c1)P(=O)(OCC)OCC	RORgamma inh inconclusive (no result: S2 tox, TGFb SMAD3 inh, ATXN2 expr inh, HepG2 viability)
CCOC(=O)[C@]12Cc3c(cc(OC)c(OC)c3OC)[C@H]1N(C1CCCCC1)C(=O)c1ccccc12	S2 tox 8.91µM, ATXN2 expr inh 6.31µM (no result: RORgamma inh, TGFb SMAD3 inh, VP16 counter, HepG2 viability)
Oc1ccccc1-[n+]1c(-c2ccccc2)cc(-c2ccccc2)cc1-c1ccccc1	S2 tox inconclusive, TGFb SMAD3 inh inconclusive, ATXN2 expr inh inconclusive (no result: RORgamma inh, VP16 counter)
COc1ccc(-c2c3c(nc4sc5c(Cl)nc(C)nc5c24)CCC3)cc1	S2 tox inconclusive
CC[C@@H](C(=O)[C@@H](C)[C@@H](O)[C@H](C)[C@@H]1O[C@@H]([C@@H](CC)C(=O)O)CC[C@@H]1C)[C@H]1O[C@]2(C=C[C@@H](O)[C@]3(CC[C@@](C)([C@H]4CC[C@](O)(CC)[C@H](C)O4)O3)O2)[C@H](C)C[C@@H]1C	S2 tox 5.62µM, TGFb SMAD3 inh inconclusive, ATXN2 expr inh 4.47µM (no result: RORgamma inh, VP16 counter)
CCC(=O)N1N=C(c2c(O)n(C)c(=O)n(C)c2=O)CC1c1ccccc1 (centres undefined)	RORgamma inh 11.2µM, S2 tox inconclusive (no result: ATXN2 expr inh)
COc1ccc(Nc2c(-c3cc(Br)ccc3O)nc3ncccn23)cc1OC	S2 tox inconclusive (no result: RORgamma inh, VP16 counter)
CCOC(=O)[C@]12Cc3ccc(C)cc3[C@H]1N(C1CCCCC1)C(=O)c1cc(OC)ccc12	S2 tox 4.47µM, ATXN2 expr inh 3.98µM (no result: RORgamma inh, TGFb SMAD3 inh, VP16 counter, HepG2 viability)
Cc1cccc(-n2c(=S)[nH]c3ccccc3c2=O)n1	RORgamma inh 12.6µM, S2 tox inconclusive, VP16 counter inconclusive
CCOP(=S)(OCC)Oc1ccc([N+](=O)[O-])cc1	none (no result: S2 tox, TGFb SMAD3 inh, ATXN2 expr inh, HepG2 viability)
Cc1cc([N+](=O)[O-])c2ccccc2[n+]1[O-]	RORgamma inh inconclusive, TGFb SMAD3 inh 0.501µM, VP16 counter 3.55µM (no result: S2 tox, ATXN2 expr inh)
CCCCCCCCCOc1ccc2[nH]cc(CCN)c2c1	RORgamma inh 3.16µM, VP16 counter inconclusive (no result: S2 tox, TGFb SMAD3 inh, ATXN2 expr inh, HepG2 viability)
N#CC(C#N)=C(C#N)c1ccc(Nc2ccccc2)cc1	RORgamma inh inconclusive, VP16 counter 14.1µM
C[n+]1c2cc(N)ccc2cc2ccc(N)cc21	RORgamma inh inconclusive, ATXN2 expr inh 3.16µM, VP16 counter 7.08µM (no result: S2 tox)

Source: PubChem BioAssay (National Center for Advancing Translational Sciences (NCATS))
